# Experimental data as given in the supplement of paper PMC13380429.
# Legend:
# [1] = test system: Vero E6 infected with SARS-CoV-2; test: morphology score (similarity to uninfected cells); higher = more like uninfected cells; details: 24 h
# [2] = test system: Vero E6 infected with SARS-CoV-2; test: SARS-CoV-2 infection rate relative to infected DMSO; higher = more infection, active = 60 or less; details: 24 h
SMILES,morphology score [1],SARS-CoV-2 infection rate [2]
CC(C)(C#N)c1cc(Cn2cncn2)cc(C(C)(C)C#N)c1 [anastrozole] (10 µM),-0.0389,109% (inactive)
C[C@@H]1COC(Nc2ccc3ncnc(Nc4ccc(OCc5nccs5)c(Cl)c4)c3c2)=N1 (10 µM),-0.156,97% (inactive)
CN1C(=O)C[C@@H](C(=O)N[C@@H](Cc2c[nH]cn2)C(=O)N2CCC[C@H]2C(N)=O)NC1=O [taltirelin] (10 µM),0.0707,87% (inactive)
CC(N)Cc1c[nH]c2ccc(OCc3cccs3)cc12 (stereo unspecified) (10 µM),0.0586,90% (inactive)
Cc1ccc(-c2ccc(F)cc2COc2ccc(CCC(=O)O)cc2)cc1 (10 µM),-0.174,100% (inactive)
CCOC(=O)c1c(O)nc2cccc3c2c1-c1ccccc1C3=O (10 µM),-0.157,117% (inactive)
COC(=O)C1=C(C)NC(C)=C(C(=O)OC(C)C)[C@@H]1c1cccc2nonc12 [isradipine] (10 µM),-0.0665,104% (inactive)
O=C1c2cccc(O)c2C(=O)c2c(O)cc(CO)cc21 [aloe-emodin] (10 µM),0.29,101% (inactive)
